From PubChem
In the library only some 1.4% were active in any assay of this set; here they are far more common.
EPAC2 agonist = activates human EPAC2 exchange factor. Q8WZA2. EPAC2 activation, biochemical qHTS; response scale: 100% = 6.5 mM cAMP response. Potency, µM (top dose mostly 154 µM), without a hit: at the top dose activation, most hits filed as activators. 360,000 tested, 0.079% active. AID 720711; further: nearly all actives have a fitted effect of over 50% in size
Target sequence (Q8WZA2 whole entry, looked up): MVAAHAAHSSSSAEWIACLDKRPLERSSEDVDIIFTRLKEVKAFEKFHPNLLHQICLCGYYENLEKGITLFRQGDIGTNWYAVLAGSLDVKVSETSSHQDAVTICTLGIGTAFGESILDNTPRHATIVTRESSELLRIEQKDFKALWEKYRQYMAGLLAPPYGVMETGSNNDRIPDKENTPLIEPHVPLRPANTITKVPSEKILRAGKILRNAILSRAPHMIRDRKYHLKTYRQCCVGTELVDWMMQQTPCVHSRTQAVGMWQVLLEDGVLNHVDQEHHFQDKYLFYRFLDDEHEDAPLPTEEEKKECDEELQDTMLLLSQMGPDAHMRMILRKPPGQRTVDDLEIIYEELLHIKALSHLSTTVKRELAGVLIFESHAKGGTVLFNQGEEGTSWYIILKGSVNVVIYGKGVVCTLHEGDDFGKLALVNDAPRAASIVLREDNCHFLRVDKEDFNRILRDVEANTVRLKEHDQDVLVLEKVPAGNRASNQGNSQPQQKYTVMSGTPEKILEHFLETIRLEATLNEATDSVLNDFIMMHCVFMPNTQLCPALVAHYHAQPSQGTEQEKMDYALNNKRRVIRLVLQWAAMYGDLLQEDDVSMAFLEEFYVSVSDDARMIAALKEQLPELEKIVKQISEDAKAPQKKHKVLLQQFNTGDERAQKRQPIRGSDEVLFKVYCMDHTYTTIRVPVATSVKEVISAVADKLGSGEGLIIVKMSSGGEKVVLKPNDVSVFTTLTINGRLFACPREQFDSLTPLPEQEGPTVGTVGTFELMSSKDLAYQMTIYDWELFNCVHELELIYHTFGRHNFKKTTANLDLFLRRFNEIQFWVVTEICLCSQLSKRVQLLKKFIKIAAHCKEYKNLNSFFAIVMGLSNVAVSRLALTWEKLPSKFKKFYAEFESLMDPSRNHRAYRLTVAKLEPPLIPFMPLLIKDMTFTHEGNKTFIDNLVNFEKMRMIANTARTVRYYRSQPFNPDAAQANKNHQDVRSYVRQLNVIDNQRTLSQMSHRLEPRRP
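EPAC2 (100 nM) mixed with Rap1B loaded with BODIPY-GDP (250 nM) plus 50 uM unlabeled GDP; compounds pinned in, 5 min RT, then read every 5 min for 30 min (ex 480, em 540 nm). Normalized to cAMP control.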
BRCA1 expr up = increases BRCA1 expression; MCF7-BRCA1-FFLuc reporter, luminescence, 48 h; response scale: scaled: vehicle 0%, 10 µM genistein 100%; Potency, µM (doses to about 46.1 µM), for inactives: at the top dose activation, usual class: activators; 380,000 tested, 1.1% active; AID 624202; further: nearly all actives have a fitted effect of over 80% in size
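Luminescence from a BRCA1-driven firefly luciferase in MCF7 cells was the read-out, taken 15 min after substrate addition following 48 h compound exposure at 37 °C. Data were normalized to a 10 microM genistein control and DMSO vehicle.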
USP1-UAF1 inh = USP1/UAF1 (human) deubiquitinase inhibition. recombinant USP1/UAF1, Ub-Rhodamine cleavage fluorescence. AID 743255. O94782. Potency, µM (highest dose often 57.1 µM), inactives show at the highest dose activity change, negative = inhibition, actives largely listed as inhibitors. 390,000 tested, 0.23% active; further: on the % scale 0 is the no-effect control and ±100 the full control effect; nearly all actives have a fitted effect of over 60% in size
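High-throughput fluorogenic screen: 1nM USP1/UAF1 complex, Ub-Rho substrate 150nM final, 50mM HEPES pH 7.8 with 0.5mM EDTA, 0.1 mg/ml BSA, 1mM TCEP and 0.01% Tween-20.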
EPAC1 agonist = activates human EPAC1 exchange factor; O95398; EPAC1 agonist qHTS, biochemical assay; response scale: 100% = response to 6.5 mM cAMP; Potency, µM (top dose mostly 154 µM), inactives show at the highest dose activation, most hits filed as activators; 360,000 tested, 0.073% active; further: nearly all actives have a fitted effect of over 60% in size
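Compounds were pinned as a concentration titration into mixtures of EPAC1 (100 nM), BODIPY-GDP-loaded Rap1B (250 nM) and GDP (50 uM). After 5 min at room temperature, fluorescence was followed for 30 min; activity was scaled to 6.5 mM cAMP.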
EPAC2 antag = blocks human EPAC2 exchange factor | EPAC2 GEF exchange of Rap1B-BODIPY-GDP, fluorescence | Potency, µM (top dose mostly 114 µM), for the others: at the top dose activity, negative = inhibition, actives largely listed as inhibitors | 360,000 tested, 0.18% active | AID 720708; further: on the % scale 0 is the no-effect control and ±100 the full control effect; nearly all actives have a fitted effect of over 45% in size
EPAC1 antagonist = antagonists of human EPAC1 | 360,000 tested, 0.14% active | Potency, µM (titrated, usually from 115 µM), for the others: at the highest dose activity change, negative = inhibition, usual class: inhibitors | O95398 | EPAC1 GEF assay, Rap1b-BODIPY-GDP exchange fluorescence | AID 720709;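 further: plate controls were vehicle for no effect and positive control for full effect; nearly all actives have a fitted effect of over 50% in size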
* = called active by the depositor; i = inactive; ? = inconclusive; . = no result shown; [ ] = another dose, or the depositor's remark. The call rests on the fitted dose curve; in most records, active means well fitted curve in the direction sought with a large enough effect; inconclusive means small, poorly fitted or top-dose-only effect, or another doubt; inactive means no such curve, though single readings can be large; an effect the other way counts as inactive or inconclusive. Potency means the concentration at half of the fitted maximal effect.

SMILES	EPAC2 agonist	BRCA1 expr up	USP1-UAF1 inh	EPAC1 agonist	EPAC2 antag	EPAC1 antagonist
Clc1ccc(-c2nnc(CCc3ccccc3)o2)c(Cl)c1	5%	11µM*	-9%	7%	3%	7%
CCOC(=O)c1ccc(NC(=O)c2nn(CC)cc2Br)cc1	16%	?	-11%	17%	-10%	-11%
CC(C)(C)c1ccc(S(=O)(=O)CCc2ccccn2)cc1	5%	14µM*	-16%	-3%	1%	-8%
O=C(O)CC(C(=O)O)N1C(=O)/C(=C/C=C/c2ccco2)SC1=S (stereo not given)	10%	0%	?	16%	22%	-26%
COc1ccc(C(=O)/C=C(\C)Nc2ccc3c(c2)OCO3)cc1	22%	?	-13%	4%	0%	3%
Cc1ccc(OCc2cc(C(=O)N3CCN(C)C[C@@H]3c3ccccc3)no2)cc1C	11%	?	-10%	7%	-18%	-6%
COc1cc2c(c(OC)c1OC)C(c1ccc3c(c1)OCO3)CC(=O)O2 (stereo not given)	12%	10%	-18%	4%	40µM*	-1%
COc1cccc(NCc2cccn2-c2nnc(N3CCC(C)CC3)s2)c1	.	22%	-20%	.	.	.
Cc1noc(C)c1C(=O)N1CCC1(C)C(=O)NS(=O)(=O)c1cccs1 (stereo not given)	9%	17%	.	-11%	15%	7%
Cc1cc(C)c2oc(-c3cccc(NC(=O)c4ccc(-c5cccc([N+](=O)[O-])c5)o4)c3)nc2c1	.	3%	-25%	.	.	.
C/C(=N\NC(=O)c1c(Cl)cnn1C)c1ccc(NC(=O)c2ccc(Br)o2)cc1	-2%	10µM*	-16%	-7%	-6%	-18%
O=c1c(O)c(-c2ccccc2)oc2cc(O)cc(O)c12	8%	?	-29%	-21%	-12%	-19%
CCCCOC(=O)Nc1ccc(N2CCOCC2)cc1	-5%	4.5µM*	-14%	-29%	12%	-2%
COc1ccc2nc(N3C(=O)C(O)=C(C(=O)c4ccco4)C3c3ccc(OC)c(OC)c3)sc2c1 (stereo not given)	-2%	5%	?	1%	3%	-5%
O=C(O)c1[nH]c2ccccc2c1C(c1cc(Br)ccc1O)c1c(C(=O)O)[nH]c2ccccc12	-7%	-13%	?	-2%	-20%	45µM*
CCOc1ccc(N/C(C)=C/C(=O)c2ccc3c(c2)OCCO3)cc1	14%	4.5µM*	-19%	13%	-2%	-19%
CSc1nc2c(cnn2-c2ccccc2)c(=O)n1N	6%	?	-21%	-8%	3%[57.1 µM]	9%
COc1ccc(CCNC(=O)c2nn(C)cc2Cl)cc1	4%	7.9µM*	-4%	-5%	19%	4%
O=C1c2ccccc2S(=O)(=O)N1Cc1ccccc1[N+](=O)[O-]	9%	-1%	-17%	-5%	5%	-5%
CC1(C)CC[C@]2(C(=O)O)CC[C@]3(C)C(=CC[C@@H]4[C@@]5(C)CC[C@H](O[C@@H]6O[C@H](C(=O)O)[C@@H](O)[C@H](O[C@@H]7OC[C@H](O)[C@H](O)[C@H]7O)[C@H]6O)C(C)(C)[C@@H]5CC[C@]43C)[C@@H]2C1	-8%	-54%	-30%	-25%	6%	50µM*
CCCCC(=O)Nc1cnc(NC(=O)c2ccco2)cc1C	1%	11µM*	-16%	0%	1%	1%
Cn1cc([N+](=O)[O-])c(C(=O)Nc2ccc3nc(-c4ccccc4)[nH]c3c2)n1	-11%	4µM*	-2%	8%	4%	-4%
CC(=O)Nc1ccc2c(c1Br)Cc1ccccc1-2	-3%	3.2µM*	-6%	13%	8%	-11%
CCOc1ccc(NC(=O)Nc2ccon2)cc1	-2%	10µM*	-25%	5%	-8%	11%
CC(C)OC(=O)N(C)C[C@@H]1OCc2ccccc2-c2c(n(C)c3ccccc23)C(=O)N([C@@H](C)CO)C[C@H]1C	-2%	-2%	-10%	3%	0%	-6%
SMILES	EPAC2 agonist	BRCA1 expr up	USP1-UAF1 inh	EPAC1 agonist	EPAC2 antag	EPAC1 antagonist
O=C(O)COc1ccc2occ(C(=O)c3ccccc3)c2c1	-5%	-11%	-5%	-4%	0%	0%
Cc1ccc2c(Cl)c(C(=O)NCCc3ccccc3)sc2c1	13%	3.2µM*	-27%	8%	8%	-2%
NS(=O)(=O)c1ccc(CNc2ccc3ccccc3n2)cc1	7%	8.9µM*	-6%	7%	3%	-23%
COc1ccccc1CNC(=O)Cc1ccccc1	5%	11µM*	-8%	-2%	6%	10%
COc1cccc(OCC(=O)N2CCCc3ccccc32)c1	12%	35%	-11%	6%	0%	13%
CCN(CC)c1ccc2cc(S(=O)(=O)c3ccc(Cl)cc3)c(=O)oc2c1	-322%	-25%	i	89µM*	254%	126%
C=CCSc1nc(-c2ccccc2)c(C#N)c(=O)[nH]1	-3%	0%	-13%	0%	15%	1%
CC1=Nc2cc(C(=O)NCCc3ccc(Cl)cc3)ccc2Sc2ccc(C)cc21	.	.	-18%	.	.	.
COc1ccc(NC(=O)Nc2ccc(F)cc2F)cc1	-3%	10µM*	-4%	-8%	-3%	-13%
O=C(Nc1nccs1)OCc1ccccc1	14%	14µM*	12%	12%	-4%	3%
O=C(c1ccc(F)cc1)c1cnc(Nc2ccccc2)s1	6%	2µM*	2%	-11%	7%	8%
CS(=O)c1ccccc1-c1nc(-c2ccc(Cl)cc2)no1 (stereo not given)	-6%	11µM*	-22%	-3%	-12%	9%
Cc1ccc(NC(=O)Cn2c(=O)n(Cc3ccco3)c(=O)c3sc4ccccc4c32)c(C)c1	.	-8%	-18%	.	.	.
O=C1c2cccc3c(O)ccc(c23)C(=O)N1c1ccc(Cl)cc1	112µM*	-54%	28µM*	100µM*	220%	252%
N#Cc1c(-c2ccccc2)nc(SCc2ccc(Cl)cc2)[nH]c1=O	-2%	-5%	?	-15%	?	79µM*
COC(=O)c1cc(N=Nc2c(C)[nH]c3ccccc23)cc(C(=O)OC)c1	-4%	-1%	-19%	8%	-3%	-27%
O=C(NC(=S)NCCO)c1sc2ccccc2c1Cl	5%	11µM*	-17%	-7%	3%	5%
COc1cc2c(cc1OC)CN(c1ccc3ccccc3n1)CC2	15%	11µM*	?	2%	-13%	-11%
CCC(=O)C1CCCN(C(=O)CCc2nnc(-c3ccc4c(c3)OCO4)o2)C1 (stereo not given)	2%	79%	-13%	4%	9%	-15%
CCCn1c(NCc2cccc(OC)c2O)nc2ccccc21	-10%	6.3µM*	-3%	3%	?	-15%
